High-throughput results: PubChem BioAssay, National Center for Advancing Translational Sciences (NCATS)
The list is not random: actives were taken first. Their share in the collection is about 2.8%.
Giardia killer: Small Molecules that selectively kill Giardia lamblia: qHTS. Giardia lamblia trophozoite viability. activity change, % at 7.66 µM, hits read low. 340,000 tested, 0.15% active. AID 540267, 2011; in the data active means activity change below about -80%;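 further: parasites exposed to compound for two days anaerobically before the ATP read; on the % scale 0 is the no-effect control and ±100 the full control effect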
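Media and compound were dispensed first, then trophozoites at 100 cells/well; plates sat 48 hrs at 37 deg C without oxygen before ATP luminescence reagent was added and read after 15-30 min at room temperature.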
DRD3 agonist: qHTS of D3 Dopamine Receptor Agonist: qHTS. D(3) dopamine receptor (Homo sapiens), P35462. D3R DiscoveRx beta-arrestin cells, luminescence, 90 min. max activation, %. 410,000 tested, 0.58% active. AID 652048, 2013; in the data active means max activation above about 30%; further: 0% is about no effect
Target sequence (P35462 whole entry, looked up): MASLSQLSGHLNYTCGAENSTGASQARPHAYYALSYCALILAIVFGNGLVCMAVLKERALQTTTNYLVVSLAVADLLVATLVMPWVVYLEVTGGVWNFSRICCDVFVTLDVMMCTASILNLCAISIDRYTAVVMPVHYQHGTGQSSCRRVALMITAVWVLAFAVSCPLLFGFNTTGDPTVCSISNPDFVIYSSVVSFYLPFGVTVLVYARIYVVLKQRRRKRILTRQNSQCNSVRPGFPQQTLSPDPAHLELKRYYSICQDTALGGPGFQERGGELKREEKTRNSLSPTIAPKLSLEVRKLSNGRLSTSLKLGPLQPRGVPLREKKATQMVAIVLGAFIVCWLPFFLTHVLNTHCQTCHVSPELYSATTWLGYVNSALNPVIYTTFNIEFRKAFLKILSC
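Agonist-mode cell screen: cells plated at 1500/well and incubated overnight at 37 °C, then exposed to library compounds for 90 min at 37 °C. Detection reagent was added for 30–60 min at room temperature, and luminescence was read.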
D3 antag: qHTS of D3 Dopamine Receptor Antagonist: qHTS | D(3) dopamine receptor (Homo sapiens), P35462 | D3R cells, DiscoveRx beta-arrestin luminescence, antagonist mode; stronger effect = lower value | max response, negative = inhibition, % | 360,000 tested, 2.5% active; in the data active means max response below about -50%; further: on the % scale 0 is the no-effect control and ±100 the full control effect
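Cells plated overnight at 1500 cells/well, then exposed to library compounds with dopamine controls for 90 minutes at 37 degrees C. DiscoveRx reagent added for 30–60 minutes at room temperature; luminescence read, quantitative HTS format.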
B2AR arrestin: qHTS assay of beta-arrestin-biased ligands of beta2-adrenergic receptor; beta-arrestin recruitment to beta2AR, cell-based reporter; Beta-2 adrenergic receptor (Homo sapiens), P07550; 330,000 tested, 0.02% active; Potency, µM (highest dose often 46.1 µM), without a hit: at the top dose activation, actives largely listed as activators; active means well fitted activation curve with a large enough effect;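 further: potency means the concentration at half of the fitted maximal effect; 0% = DMSO controls and full agonism = EC100 isoproterenol or metaproterenol; nearly all actives have a fitted effect of over 65% in size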
* marks the source's active call; other numbers are inactive results; ? = inconclusive; · = no result shown; ! = not confirmed by another sample.

SMILES	Giardia killer	DRD3 agonist	D3 antag	B2AR arrestin
Cc1ccc(C)c(OCCn2c(CCNC(=O)C3CCCCC3)nc3ccccc32)c1	3	·	·	·
Fc1ccc(C2Nc3cccc4cccc(c34)N2)cc1	-1	-4	-75*	0%
Cc1ccc(-c2csc(C3C(N)=NC(S)=C(C#N)C34CCCCC4)n2)cc1 (stereo unspecified)	3	7	-72*	0%
CC(C)CC(C(=O)NCc1ccc(F)cc1)N1Cc2ccccc2C1=O (stereo unspecified)	·	-7	·	·
O=C(C#Cc1ccccc1)c1ccc([N+](=O)[O-])cc1	6	-18	-72*	-1%
FC(F)(F)c1ccc2c(c1)N1CCCC1CN2 (stereo unspecified)	-87*	6	0	-1%
CC1CCc2sc(C(=O)NC3CCN(Cc4ccccc4)CC3)cc2C1 (stereo unspecified)	-11	-19	-95*	0%
CCc1ccc(NC(=O)CSc2nnc(-c3cc4occc4n3C)n2-c2ccccc2C)cc1	·	4	·	·
COC(=O)c1cc2ccsc2n1CC(=O)Nc1cc(C)cc(C)c1	-1	-15	-74*	-1%
Cc1cccc(Nc2nc(N)nc(CN3CCC(C(N)=O)CC3)n2)c1C	-2	-14	-20	0%
O=C(Oc1cccc(C(=S)N2CCOCC2)c1)c1ccc([N+](=O)[O-])cc1[N+](=O)[O-]	-2	-17	-51*	0%
CCn1cc(CNC(=O)c2cc(-c3ccc(C)cc3)nc3ccc(Br)cc23)c(C)n1	·	4	·	·
CNCc1c(OCc2ccc(F)cc2)ccc2ccccc12	15	-25	-61*	0%
NC(=S)N/N=C\c1ccccc1OCc1ccccc1	-6	-5	-54*	0%
COc1ccc(-c2nc(CCl)cs2)cc1OC	0	-2	0	0%
CCCCN(CCCC)S(=O)(=O)c1ccc(C(=O)Nc2nnc(CSC)o2)cc1	3	0	-113*	0%
CC(C)(C)CC(C)(C)NCC(O)COc1ccc2c(c1)CCC2 (stereo unspecified)	-13	3	-63*	·
C=CCN=c1scc(-c2ccc3c(c2)NC(=O)CO3)n1/N=C(\C)c1ccccn1	-12	-16	-53*	0%
CC(=O)c1cccc(NC(=O)CN2C(=O)COc3ccc(Cl)cc32)c1	-1	-11	-94*	0%
c1ccc(CCCN2CCN(c3ccccn3)CC2)cc1	-19	11	-62*	-1%
CCOc1cc(C(=S)N2CCOCC2)ccc1OS(=O)(=O)c1ccccc1[N+](=O)[O-]	?	0	3	1.2µM*
CN1CCC(=O)N(CCSc2ccc(Br)cc2)CC1	-2	-31	-56*	0%
Cc1ccc(N(C)S(=O)(=O)c2ccc3[nH]c(=O)ccc3c2)cc1	·	-3	·	·
CCOc1ccc2nc(N3CCCC(C(=O)N4CCN(CC)CC4)C3)sc2c1 (stereo unspecified)	-1	-2	-65*	0%
CCc1nc2ccc(C(=O)N3CCCCC3)cn2c1N(CCC(C)C)CCN(C)C	·	53*	-11	·
SMILES	Giardia killer	DRD3 agonist	D3 antag	B2AR arrestin
Cc1cc(Nc2ccc(C)c(C)c2)n2cnnc2n1	·	0	·	·
COc1cc(Cl)ccc1OC1(C)CCN(Cc2cccc(OC)c2OC)C1 (stereo unspecified)	·	-11	-61*	·
COc1ccccc1N1CCN(Cc2c[nH]c3ccccc23)CC1	?	-24	-80*	0%
CCOC(=O)C1=NN(C(=O)c2ccc(C)cc2)C(O)(c2ccc(Cl)cc2)C1 (stereo unspecified)	-6	-9	-57*	0%
C[C@H](NC(=O)c1nc[nH]c1C(=O)N[C@@H](Cc1ccccc1)C(=O)OC(C)(C)C)c1ccccc1	-8	-43	-58*	0%
CCOc1cc(C(=O)N2CCN(C/C=C/c3ccccc3)CC2)cc(OCC)c1OCC	7	4	16	-1%
COc1cccc(C2=CC(c3ccccc3O)NC(C)(C)N2)c1 (stereo unspecified)	-8	·	·	·
CCOC(=O)c1cccc(NC(=O)CCS(=O)(=O)c2ccc3c(c2)CCN3C(=O)CC)c1	·	-3	·	·
